High-throughput results from PubChem.
CBFb-RUNX1 inh: CBF-beta/RUNX1 interaction disruption | Q01196+Q13951 | AlphaScreen CBFb-His/RUNX1-biotin binding, biochemical | Potency, µM (titrated, usually from 59.8 µM), without a hit: at the top dose activity, negative = inhibition, most hits filed as inhibitors | 230,000 tested, under 10 active; also: % of control where 0% means no effect
Target sequence (Q01196 whole entry, looked up): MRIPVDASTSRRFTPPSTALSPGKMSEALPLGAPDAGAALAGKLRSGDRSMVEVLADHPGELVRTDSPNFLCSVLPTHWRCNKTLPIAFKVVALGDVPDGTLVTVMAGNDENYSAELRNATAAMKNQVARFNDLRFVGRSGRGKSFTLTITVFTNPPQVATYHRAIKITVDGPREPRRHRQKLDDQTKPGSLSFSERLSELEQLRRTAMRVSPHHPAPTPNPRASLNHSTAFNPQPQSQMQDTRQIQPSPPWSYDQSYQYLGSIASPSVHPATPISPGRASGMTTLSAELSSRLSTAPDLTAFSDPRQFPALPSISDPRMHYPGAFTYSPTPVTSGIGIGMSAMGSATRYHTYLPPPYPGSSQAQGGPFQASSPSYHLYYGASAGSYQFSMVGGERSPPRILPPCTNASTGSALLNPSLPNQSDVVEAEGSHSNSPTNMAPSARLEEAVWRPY
Target sequence (Q13951 whole entry, looked up): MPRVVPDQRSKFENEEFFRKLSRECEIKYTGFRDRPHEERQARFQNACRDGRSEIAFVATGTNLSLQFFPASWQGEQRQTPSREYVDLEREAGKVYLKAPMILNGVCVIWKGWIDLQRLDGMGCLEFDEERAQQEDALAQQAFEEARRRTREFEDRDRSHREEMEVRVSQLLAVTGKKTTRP
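CBFb-His/RUNX1-biotin, 30 nM each, preincubated 20 min RT; compound 15 min RT; Ni + streptavidin beads 50 ng each, 90 min RT; AlphaScreen read.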
MBNL1-CUG inh: inhibitors of human MBNL1 binding to CUG repeat RNA; TR-FRET MBNL1-His/biotin-(CUG)12 binding, 665/545 ratio; Q9NR56; AID 2675; 280,000 tested, 0.036% active; Potency, µM (highest dose often 57.5 µM), for the others: top-dose activity change, negative = inhibition, usual class: inhibitors; active = well fitted inhibition curve with a large enough effect in the signal ratio, with a control signal flat, not every such curve was filed as active; inconclusive = small, poorly fitted or top-dose-only effect, or effect the other way, or a change in a side signal; inactive = no such curve, though single readings can be large or run the other way; the % refers to the signal ratio; also: potency is read from the fitted curve at half-maximal effect; % is scaled to controls: 0 for no effect and ±100 for the full control effect
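TR-FRET readout: Ex 340 nm, 665/545 nm emission ratio, normalized to buffer-only (basal) and MBNL1-(CUG)12 controls. Complex of MBNL1-His with Biotin-(CUG)12, compounds 92 nM–58 uM, incubated 60 min at room temperature.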
PTHR1 agonist: PTHR1 (human) receptor agonism; HEK293 GP2 PTHR1 cells, GloSensor cAMP luminescence, 1 h; Q03431; AID 743266; 410,000 tested, 0.075% active; Potency, µM (highest dose often 115 µM), without a hit: at the top dose activation, actives largely listed as activators; also: potency is read from the fitted curve at half-maximal effect; nearly all actives have a fitted effect of over 55% in size
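HEK-293-derived GP2 cells expressing PTHR1 and a GloSensor cAMP reporter, 3,000/well, plated overnight, given luciferin plus IBMX (each 0.5 mM as added) for 1 h at 37 °C, then compound for 1 h at 37 °C. Luminescence was read after 15 min at room temperature.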
DRD3 antagonist: blocks the human D3 dopamine receptor. AID 652054. max response, negative = inhibition, %. 360,000 tested, 2.5% active. P35462. D3R cells, DiscoveRx beta-arrestin luminescence, antagonist mode; hits give low values; in the data active = max response below about -50%; inconclusive = no clear call, values can overlap the other calls; also: % is scaled to controls: 0 for no effect and ±100 for the full control effect
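Cells expressing the human receptor were seeded at 1500 cells/well, incubated overnight at 37 degrees C in 5% CO2, then exposed to library compounds with dopamine controls for 90 minutes at 37 degrees C before luminescent detection.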
DRD3 agonist: D3 dopamine receptor (human) agonism. P35462. D3R DiscoveRx beta-arrestin cells, luminescence, 90 min. max activation, %. 410,000 tested, 0.58% active; in the data active = max activation above about 30%; also: 0% is about no effect
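Cells at 1500/well, incubated overnight, then treated with pinned compounds (dopamine as control) for 90 min at 37 degrees C. DiscoveRx reagent added for 30 - 60 minutes at room temperature; luminescence read.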
Integrin act MD: activates integrin-mediated alleviation for muscular dystrophy; 350,000 tested, 0.064% active; alpha7betagal myoblasts, beta-gal FDG fluorescence, 48 h; Potency, µM (titrated, usually from 38.3 µM), without a hit: top-dose activation, most hits filed as activators;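 also: potency is read from the fitted curve at half-maximal effect; 100% = response of the positive control SU9516; nearly all actives have a fitted effect of over 60% in size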
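Alpha7betagal+/- myoblasts (passage 13) were plated 16-24 hr, then exposed to compounds (1:260 dilution of DMSO stock) for 48 hours at 37C. After MPER lysis, β-galactosidase reporter activity was read as FDG fluorescence (ex 480/em 540) after 30 minutes.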
An asterisk follows results filed as active; i = inactive; u = inconclusive; x = not tested or not shown; ! = repeats disagree; [ ] = dose if it differs, or a comment. The list is not random: actives were taken first. Their share in the collection is about 2.8%. Unless noted, calls follow the shape of the dose curve; as a rule, active = well fitted curve in the direction sought with a large enough effect; inconclusive = small, poorly fitted or top-dose-only effect, or another doubt; inactive = no such curve, though single readings can be large; an effect the other way counts as inactive or inconclusive.

SMILES	CBFb-RUNX1 inh	MBNL1-CUG inh	PTHR1 agonist	DRD3 antagonist	DRD3 agonist	Integrin act MD
O=C(CCN1CCCCC1)Nc1cccc(Cl)c1	-1.9%	1.3%	i	u	-10.4	6.0%
COc1cc(C=C2C(=O)c3ccccc3C2=O)ccc1O	-3.3%	x	-17.7%	-77.2*	7.6	21.1%
CCC1Nc2ncnc(N3CCc4ccccc4C3)c2N(Cc2ccc(Br)cc2)C1=O (stereo not drawn)	x	x	-4.5%	-83.8*	-23.0	x
CCC(=NCc1ccccc1)c1c(C(F)(F)F)[nH]n(-c2nc3ccccc3s2)c1=O	5.1%	-6.5%	i	-60.2*	-10.0	6.3%
COc1ccc(S(=O)(=O)N2CCCCCC2)cc1C(=O)OCC(=O)NC(N)=O	1.4%	-1.6%	i	5.2	3.6	19.6%
O=C(NCCc1ccc(F)cc1)N[C@@H](Cc1ccccc1)C(=O)O	x	-3.7%	i	6.1	4.2	11.2µM*
CCOC(=O)c1oc2ccc(Br)cc2c1COC(=O)C1=COCCO1	x	x	-4.9%	4.2	6.8	-7.7%
C#CCN(C)CC/C=C1\c2ccccc2CSc2ccccc21	1.7%	5.8%	i	-71.4*	-20.5	2.5%
COc1ccc(NC(=S)N(CCCN2CCCC(C)C2)Cc2cccs2)cc1 (stereo not drawn)	-2.1%	-8.9%	-7.4%	-81.8*	-20.8	-17.6%
O=c1c2cc(N3CCOCC3)ccc2[nH]c(=S)n1CCCN1CCCC1	9.7%	9.0%	i	-72.9*	-10.5	0.0%
CN(CC(=O)NCC(=O)Nc1ccc(F)c(F)c1F)C1CCS(=O)(=O)C1 (stereo not drawn)	x	x	-0.4%	0.5	10.8	-23.2%
Cc1ccc(S(=O)(=O)N(C)C[C@@H]2OCc3cnnn3CCCC(=O)N([C@@H](C)CO)C[C@H]2C)cc1	x	x	-11.1%	24.9	6.7	20.8%
O=C(NCCN1CCCCC1)Nc1cccc(Cl)c1Cl	x	-9.0%	13.5%	u	-25.3	7.5%
CCOc1ccc(S(=O)(=O)NCc2cccs2)cc1	13.0%	-1.0%	i	18.5	-8.5	-9.4%
Cc1ccc(Oc2nc3c(c(=O)n(Cc4ccccc4)c(=O)n3C)n2C)cc1C	x	x	-34.8%	x	35.2*	x
CCOC(=O)C1=C(C)N=c2s/c(=C/c3cccc([N+](=O)[O-])c3O)c(=O)n2C1c1ccc(OC)cc1OC (stereo not drawn)	x	10.3%	i	-55.0*	-20.7	19.0%
CC1CCN(S(=O)(=O)c2ccc3c(c2)C(=NO)c2cc(S(=O)(=O)N4CCC(C)CC4)ccc2-3)CC1	0.2%	4.4%	-8.2%[57.5 µM]	8.4	55.4*	-24.2%
COc1ccc(-c2nc(S(=O)(=O)c3ccccc3)c(NCCCN3CCOCC3)o2)cc1	x	x	i	-56.9*	-5.3	-9.9%
Cn1ncc([N+](=O)[O-])c1C(=O)N/N=C/c1cccc([N+](=O)[O-])c1	3.6%	u	i	4.0	0.5	0.7%
C/C(=N/Nc1ccnc2cc(Cl)ccc12)c1ccc(O)cc1	x	x	i	-54.1*	-57.1	14.8%
Cc1nc(NCCCN2CCOCC2)c2cnn(-c3ccccc3)c2n1	x	x	i	-51.0*	-19.3	-6.3%
CC(NS(=O)(=O)c1ccc(Cl)c(Cl)c1)C(=O)Nc1cccnc1 (stereo not drawn)	x	x	i	-56.6*	-5.3	17.1%
CCN(C(=O)COC(=O)c1cccnc1SC)c1c(N)n(Cc2ccccc2)c(=O)[nH]c1=O	x	x	-14.8%	14.3	15.9	0.0%
CC1=C([N+](=O)[O-])C(c2cccc(Br)c2)C2=C(N1)c1ccccc1C2=O (stereo not drawn)	u	12.2%	-8.1%[57.5 µM]	-94.4*	2.3	-38.4%
c1ccc2c(OCCCCN3CCOCC3)cccc2c1	x	-0.4%	i	-59.7*	-11.6	-11.4%
SMILES	CBFb-RUNX1 inh	MBNL1-CUG inh	PTHR1 agonist	DRD3 antagonist	DRD3 agonist	Integrin act MD
CCOC(=O)c1ccc(NC(=O)CC2Nc3ccccc3NC2=O)cc1 (stereo not drawn)	x	x	-39.3%	x	-4.9	x
COc1ccc([C@H]2CC(=O)C=C(c3ccc4ccccc4c3)C2)cc1OC	x	x	-80.3%	38.1	41.8*	20.0%
Cc1ccc(C(=O)OCn2ncc(Cl)c(Cl)c2=O)cc1	-2.3%	i	-31.8%	-50.7*	-7.6	-67.1%
CCN(CC)CCNC(=O)C1c2cc(OC)c(OC)cc2C(=O)N(C)C1c1cccs1 (stereo not drawn)	-3.8%	4.5%	-4.8%	-97.5*	-17.4	-17.3%
CCc1ccc(NC(=O)C(=O)NCCN2CCN(C(=O)c3ccc(OC)cc3)CC2)cc1	x	x	-31.6%	-11.6	-0.5	-18.1%
COc1ccc(N2CCN(CCCNC(=O)Cn3c(-c4cccs4)cc4ccccc43)CC2)cc1	x	x	i	x	31.6*	x
Cc1cc(-c2ccccc2)nc(SCC(=O)N2CCCC2)n1	5.1%	-0.3%	-1.8%	5.5	-1.5	-11.4%
C(=N\Nc1nc(Nc2ccccc2)nc(N2CCOCC2)n1)/c1c[nH]c2ccccc12	-24.9%	18.7%	-13.9%	-62.4*	4.9	-50.4%
c1ccc(Nc2nc(N3CCOCC3)nc(N3CCOCC3)n2)cc1	4.5%	4.3%	-41.3%	u	-3.7	14.8%
COc1cccc(C(NC(C)=O)c2nc(-c3ccncc3)cs2)c1 (stereo not drawn)	x	x	i	0.0	-1.6	x
COc1ccc(NC(=O)CCN2CCN(C/C=C/c3ccccc3)CC2)cc1	x	-7.7%	i	-11.7	-9.0	2.1%
Cc1cc(Cl)ccc1OCc1n[nH]c(=S)n1C1CCCCC1	5.2%	u	i	-63.6*	-3.0	-5.0%
COc1cc2c(cc1OC)n(CC(=O)c1cc(C)ccc1C)c(=O)n1nc(CCn3nc(C)cc3C)nc21	x	x	-21.6%	x	2.0	x
CC(C)NC(=O)N(C)C[C@@H]1OCc2cn(nn2)CCCC(=O)N([C@H](C)CO)C[C@H]1C	x	x	-7.6%	8.5	0.2	0.0%
CC(C)CN(C(=O)CSc1nn(-c2ccc(Cl)cc2)c(=S)s1)C1CCS(=O)(=O)C1 (stereo not drawn)	u	-7.7%	-5.7%	-20.3	-5.7	24.6%
O=C(CSC(=S)N1CCOCC1)Nc1nc(-c2ccccc2)c(-c2ccccc2)o1	2.8%	1.8%	i	-29.9	7.3	-22.4%
CCNC(=S)NS(=O)(=O)c1ccccc1	4.5%	1.9%	10.1%[57.5 µM]	-57.9*	0.6	-5.3%
CCCCC(=O)NC1(C(F)(F)F)NC(=O)N(Cc2ccccc2)C1=O (stereo not drawn)	u	-11.8%	-13.6%	-12.6	4.2	-35.8%
C[C@H](CO)N1C[C@H](C)[C@@H](CN(C)C(=O)c2ccc(F)cc2)Oc2cc(Br)ccc2S1(=O)=O	x	x	-6.0%	-95.2*	-4.5	9.3%
CC1CC1C(=O)OCC(=O)NNC(=O)c1ccc([N+](=O)[O-])cc1 (stereo not drawn)	x	x	-24.8%	-19.3	10.4	22.0%
CC(Oc1ccccc1)C(=O)NC1CCN(Cc2ccccc2)CC1 (stereo not drawn)	6.3%	0.9%	i	-58.7*	-8.3	9.3%[7.66 µM]
COc1c(Br)cc(Br)cc1C(=O)O	17.2%	-14.2%	-6.5%[57.5 µM]	-13.4	37.1*	-1.8%
